Measurements published in PubChem BioAssay.
Activity calls are given as the source filed them.

How the values were obtained:
[1] = test system: XIP peptide (Xip251-270) binding; assay: XIP fragment 251-270 binding compounds – biochemical, small-molecule microarray, fluorescence 635/667 nm, 0.1 µg/mL protein, primary screen (AID 1182); settings: fluorescent protein binding, 635 nm, higher = more signal, called active from +8 up or from −8 down
[2] = test system: XIP peptide (Xip251-270); assay: compounds binding XIP fragment 251-270 – biochemical, small-molecule microarray, fluorescence 635/667 nm, 0.5 µg/mL protein, primary screen (AID 1183); settings: fluorescence 635 nm, higher = more signal
[3] = blood-stage malaria parasite viability loss – strain 3D7, DAPI fluorescence, 100 nL, primary screen (AID 1184);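 also: parasites grown inside human red blood cells in medium with human serum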; settings: P. falciparum 3D7 growth, 3 d, higher = more signal
[4] = target: Homeobox protein Hox-A13 (Mus musculus) (UniProt Q62424); assay: disruptors of Hoxa13 oligonucleotide interaction – biochemical, fluorescence polarization, labeled oligonucleotide, primary screen (AID 1185); settings: Hoxa13:DNA binding, 15 min, higher = more signal, called active from +8 up or from −8 down
Sequence of Homeobox protein Hox-A13 (Mus musculus) (Q62424 whole entry, looked up): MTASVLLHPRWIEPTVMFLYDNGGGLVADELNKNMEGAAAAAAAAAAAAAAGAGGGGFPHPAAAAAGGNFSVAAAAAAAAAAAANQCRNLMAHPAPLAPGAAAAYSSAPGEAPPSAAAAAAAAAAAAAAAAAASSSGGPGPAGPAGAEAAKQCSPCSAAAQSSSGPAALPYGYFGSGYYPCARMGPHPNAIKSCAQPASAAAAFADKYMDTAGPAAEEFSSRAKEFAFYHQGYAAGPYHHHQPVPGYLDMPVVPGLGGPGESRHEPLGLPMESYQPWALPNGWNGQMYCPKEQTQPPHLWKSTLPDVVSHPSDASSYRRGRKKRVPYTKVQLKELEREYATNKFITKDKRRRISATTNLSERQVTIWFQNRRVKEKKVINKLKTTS

Row | SMILES | composite z-score [1] | composite z-score [2] | z-score [3] | z-score [4]
1 | COc1cccc([C@H]2Oc3ccc(OC)cc3C(=NO[C@H](C)c3cn([C@H](CO)Cc4ccccc4)nn3)[C@@H]2O)c1 | -0.0592 (inactive) | 0.733 | 0.24 | -6.29 (inactive)
2 | O=C1CCCC=C1C(O)CCOC(c1ccccc1)(c1ccccc1)c1ccccc1 (stereo not given) | -0.0848 (inactive) | -0.364 | -1.1 | -4.61 (inactive)
3 | CCOC(=O)[C@H](Cc1ccccc1)NC(=O)CCC1CC(OC(=O)NCc2cccc3ccccc23)CC2(CCCC(COC(=O)NCC(c3ccccc3)c3ccccc3)O2)O1 (stereo not given in full) | 0.2 (inactive) | 0.366 | -1.83 | -4.93 (inactive)
4 | C[C@@H]1CC[C@H]2C(=O)O[C@@H](COc3ccc(C(C)(C)C)cc3)CN2[C@@H]1c1ccc(Br)cc1 | 0.286 (inactive) | 0.0087 | 0.093 | 0.347 (inactive)
5 | CCCNC(=O)OC[C@H]1O[C@H](CCON=C(C)C)C=C[C@@H]1Oc1ccc(OC)cc1 | 0.771 (inactive) | 0.219 | 1.07 | 0.928 (inactive)
6 | CCCNC(=O)OC[C@H]1O[C@H](CCON=C(C)CCN2CCCc3nc(C)c(C)cc32)C=C[C@@H]1Oc1ccc(OC)cc1 | -0.0364 (inactive) | 0.527 | -2.33 | -5.56 (inactive)
7 | CCOC(=O)[C@H](Cc1ccccc1)NC(=O)CCC1CC(OC(=O)NCCc2ccc(F)cc2)CC2(CCCC(COC(=O)NCc3ccccc3)O2)O1 (stereo not given in full) | 0.501 (inactive) | 0.283 | -1.64 | -2.25 (inactive)
8 | CCOC(=O)[C@H](CC(C)C)NC(=O)CCC1CC(OC(=O)NCc2cccc3ccccc23)CC2(CCCC(COC(=O)NCc3cccc(C(F)(F)F)c3)O2)O1 (stereo not given in full) | -0.364 (inactive) | -0.298 | 0.688 | -0.443 (inactive)
9 | CCOC(=O)[C@H](Cc1ccccc1)NC(=O)CCC1CC(OC(=O)NCCc2ccc(F)cc2)CC2(CCCC(COC(=O)NCC3CCCCC3)O2)O1 (stereo not given in full) | 0.233 (inactive) | 0.605 | -1.82 | -2.33 (inactive)
10 | COc1ccc(O[C@@H]2[C@H](O)CO[C@H]2C=Cc2ccccc2)cc1 | 0.266 (inactive) | -0.0143 | 0.465 | -1.16 (inactive)
11 | COC(=O)CC=C[C@@H](C)[C@@H](C=NOC[C@@H](O)[C@H]1O[C@@H]2OC(C)(C)O[C@@H]2[C@H]1O)NS(=O)(=O)c1ccc(C)cc1 | 0.0133 (inactive) | -0.0003 | 1.4 | 0.413 (inactive)
12 | CCOC(=O)[C@H](Cc1ccccc1)NC(=O)CCC1CC(OC(=O)NCc2cccc3ccccc23)CC2(CCCC(COC(=O)NCc3ccccc3)O2)O1 (stereo not given in full) | 0.278 (inactive) | 0.355 | -1.41 | -1.5 (inactive)
13 | CCCCC#C[C@@H]1C=C[C@H](Oc2ccc(C(=O)OC)cc2)[C@@H](COC(=O)OCC)O1 | -0.464 (inactive) | 0.522 | -0.332 | -5.73 (inactive)
14 | CCOC(=O)[C@H](Cc1ccccc1)NC(=O)CCC1CC(OC(=O)NCCc2ccc(F)cc2)CC2(CCCC(COC(=O)NCCc3ccc(Cl)cc3)O2)O1 (stereo not given in full) | -0.345 (inactive) | 0.348 | -1.84 | -3.08 (inactive)
15 | COC(=O)[C@H](C)NC(=O)CCC1CC(OC(=O)NCc2cccc3ccccc23)CC2(CCCC(COC(=O)NCC(c3ccccc3)c3ccccc3)O2)O1 (stereo not given in full) | 0.519 (inactive) | 0.583 | -1.87 | -4.01 (inactive)
16 | COC(=O)[C@@H]1CC[C@H](C)[C@@H](c2ccc(C)cc2)N1C(=O)c1ccc(C=NO[C@@H](C)c2cn([C@H](CO)Cc3ccccc3)nn2)cc1 | -0.0658 (inactive) | 0.739 | -0.309 | -5.13 (inactive)
17 | Cc1cc2c(nc1C)CCCCN2CC(C)ON=C[C@@H](C)[C@H](OCc1ccccc1)C(C)C (stereo not given in full) | -0.398 (inactive) | -0.0948 | -0.109 | -3.66 (inactive)
18 | C[C@H]1COC(=O)[C@@H]2CCCN2C(=O)[C@@H](C)COC(=O)[C@H](Cc2ccccc2)NC1=O | -0.102 (inactive) | 0.435 | -0.735 | 0.163 (inactive)
19 | COC(=O)CC=C[C@@H](C)[C@@H](C=NO[C@@H]1O[C@H](COC(C)=O)[C@@H](OC(C)=O)[C@H](OC(C)=O)[C@H]1OC(C)=O)NS(=O)(=O)c1ccc(C)cc1 | -0.0076 (inactive) | 0.203 | -0.0818 | -5.17 (inactive)
20 | CCc1cc2c(nc1CC)CCN(CCC(C)=NO[C@H](C)c1cn([C@H](CO)Cc3ccccc3)nn1)C2 | 0.076 (inactive) | 0.284 | -1.91 | -5.78 (inactive)
